Experimental data from PubChem BioAssay AID2156 (Johns Hopkins Ion Channel Center, 2009).
Hit rate of the full screen: of about 310,000 compounds, about 3,400 (1.1%) were called active.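 Rule for the calls: active = fluorescence ratio B-score at most minus 3 library SDs, with starting brightness B-score within 2 library SDs (cut at about -5.5 in these data); inactive = the rest, inconclusive results apart.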 Shown is part of a subset that was picked to be rich in actives.

The compounds below were run against Potassium voltage-gated channel subfamily KQT member 2 (Rattus norvegicus) (UniProt O88943) (assay: KCNQ2 channel blockers in CHO-K1 cells – cell-based, FluxOR thallium flux, B-score, primary screen (AID 2156)). Conditions: 20 min, at 10 µM; active compounds read low.
Sequence of Potassium voltage-gated channel subfamily KQT member 2 (Rattus norvegicus) (O88943 whole entry, looked up): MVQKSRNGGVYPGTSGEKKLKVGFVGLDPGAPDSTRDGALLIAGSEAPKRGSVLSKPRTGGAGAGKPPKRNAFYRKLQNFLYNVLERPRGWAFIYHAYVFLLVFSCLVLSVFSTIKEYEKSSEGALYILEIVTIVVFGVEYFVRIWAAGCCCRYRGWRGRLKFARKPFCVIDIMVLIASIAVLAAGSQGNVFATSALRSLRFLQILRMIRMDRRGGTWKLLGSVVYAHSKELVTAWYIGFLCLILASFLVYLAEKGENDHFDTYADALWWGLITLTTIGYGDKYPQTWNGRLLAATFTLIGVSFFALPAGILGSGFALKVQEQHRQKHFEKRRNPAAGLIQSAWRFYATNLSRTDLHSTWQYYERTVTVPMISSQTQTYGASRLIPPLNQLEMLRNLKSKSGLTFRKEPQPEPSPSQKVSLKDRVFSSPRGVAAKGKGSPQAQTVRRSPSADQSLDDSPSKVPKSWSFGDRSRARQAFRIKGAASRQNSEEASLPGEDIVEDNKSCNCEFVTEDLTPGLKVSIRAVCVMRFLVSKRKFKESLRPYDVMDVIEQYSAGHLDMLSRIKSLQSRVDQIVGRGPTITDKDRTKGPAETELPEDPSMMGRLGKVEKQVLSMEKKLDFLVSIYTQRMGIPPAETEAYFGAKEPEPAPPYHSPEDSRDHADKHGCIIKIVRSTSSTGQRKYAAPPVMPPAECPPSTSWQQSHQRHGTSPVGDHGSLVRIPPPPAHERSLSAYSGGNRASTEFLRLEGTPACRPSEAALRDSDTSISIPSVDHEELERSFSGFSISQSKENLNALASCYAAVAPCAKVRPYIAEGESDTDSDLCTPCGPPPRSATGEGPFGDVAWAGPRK
In the case of `CC(=O)O[C@H]1CC[C@@]2(C)[C@@H](CC[C@@H]3[C@@H]2CC[C@]2(C)[C@@H](C(C)(C)O)C[C@@H]32)C1`, the B-score is reported as “inactive”.
With `CCc1nc(SCC(=O)NNC(=O)c2ccc(C)cc2)c2ccccc2n1` the B-score was -1.77 (inactive).
With `CCOc1ccc(CN(Cc2ccco2)S(=O)(=O)c2ccc(-n3cnnn3)c(OC)c2)cc1` the B-score was “inactive”.
`CN(CC(=O)Nc1cccc(F)c1)C(=O)C1CSC2(C)CCC(=O)N12` (centres undefined) was tested, and the B-score was -0.47 (inactive).
With `COC(=O)[C@@]12CCCN1[C@H](c1ccc(-c3ccc(F)cc3)c(OC)c1)[C@H]1C(=O)N(C)C(=O)[C@H]12` the B-score was “inactive”.
In the case of `Cc1ccc(C(C)C)cc1OCCN1CCCC1`, the B-score is reported as “inactive”.
With `CN(N)c1nc(N2CCCC2)nc(N2CCCC2)n1` the B-score was -0.33 (inactive).
In the case of `Cc1ccccc1NC(=O)CNc1ccccc1N1CCCCC1`, the B-score is reported as -5.56 (active).
`O=C(/C=C/c1ccccc1)N/C(=C/c1ccccc1)C(=O)Nc1ccccc1O` was tested, and the B-score was -0.61 (inactive).
With `Cc1ccc(S(=O)(=O)N(C)C)cc1NC(=O)C1Cc2ccccc2CN1C(=O)c1ccco1` (centres undefined) the B-score was -0.13 (inactive).
For `CN1CCN(S(=O)(=O)c2ccc(Nc3ccc(F)cc3)nc2)CC1`, the B-score was -0.21 (inactive).
With `Cc1ccc2nnn(Cc3cccc(C(C)(C)C)c3O)c2c1` the B-score was -2.09 (inactive).
For `FC(F)(F)c1cccc(-c2cc3ccccc3nc2N2CCCC2)c1`, the B-score was -6.95 (active).
In the case of `CCOC(=O)N1CCN(C(=O)c2nn(-c3ccc(C)cc3)c(=O)c3c2c2ccccc2n3C)CC1`, the B-score is reported as “inactive”.
With `CCCCCC(=O)N1CCN(S(=O)(=O)c2ccc3c(c2)OCCCO3)CC1` the B-score was -1.36 (inactive).
`CN(C(=O)CN1C(=O)NC(C)(CCc2ccccc2)C1=O)c1ccccc1` (centres undefined) was tested, and the B-score was “inactive”.
For `O=C1[C@H]2[C@@H](c3ccc(F)cc3)N3C(=O)N(c4ccc(C(F)(F)F)cc4)C(=O)[C@@]3(Cc3ccccc3)[C@H]2C(=O)N1C1CCCCC1`, the B-score was -0.02 (inactive).
For `O=C(Nc1ccccc1N1CCCC1)c1ccc(F)c(S(=O)(=O)N2CCOCC2)c1`, the B-score was -0.88 (inactive).
`Cn1ccsc1=NC(=O)c1cc(S(=O)(=O)N2CCOCC2)ccc1Cl` was tested, and the B-score was -2.45 (inactive).
With `Cc1ccc(O)c(CNc2nc3ccccc3n2C)c1` the B-score was “inactive”.
`CCCCn1c(N)c(N(CC(C)C)C(=O)C2CSC3(C)CCC(=O)N23)c(=O)[nH]c1=O` (centres undefined) was tested, and the B-score was -1.75 (inactive).
In the case of `Nc1c(-c2ccccc2)nnn1Cc1ccccc1`, the B-score is reported as “inactive”.
In the case of `Cc1cccc(OCC(=O)NCCCNC(=O)c2ccccn2)c1`, the B-score is reported as -0.01 (inactive).
`Cc1ccc2nc(COc3ccc(N(C)S(=O)(=O)c4ccccc4)cc3)cc(=O)n2c1` was tested, and the B-score was “inactive”.
With `COCCN(C(=O)COC(=O)Cc1cccc(OC)c1)c1c(N)n(Cc2ccccc2)c(=O)[nH]c1=O` the B-score was “inactive”.
For `Cc1ccc(S(=O)(=O)CC(=O)NC(C)c2ccccc2)cc1` (centres undefined), the B-score was -0.01 (inactive).
For `COc1ccccc1-n1ccnc(SCC(=O)NC2CCCCC2)c1=O`, the B-score was “inactive”.
In the case of `Cc1ccc(Cl)c(OCC(=O)N2CCc3ccccc3C2)c1`, the B-score is reported as -3.66 (inactive).
`C=CCn1c(C2CC(=O)N(c3ccc(C)cc3)C2)nc2ccccc21` (centres undefined) was tested, and the B-score was “inactive”.
`Cc1ccc(C(=O)CSc2ccccc2C(=O)O)cc1` was tested, and the B-score was “inactive”.
For `CCN(C(=O)CSc1nnnn1-c1ccccc1OC)C1CCS(=O)(=O)C1` (centres undefined), the B-score was -0.06 (inactive).
`CN(/N=C/c1ccccc1)C(=S)c1ccccc1` was tested, and the B-score was “inactive”.
With `OCCCNc1nc(-c2ccccc2)c2cc(Cl)ccc2n1` the B-score was “inactive”.
For `O=C(Cc1c[nH]c2ccccc12)OCCOC(=O)Cc1c[nH]c2ccccc12`, the B-score was -7.66 (active).
`O=C(CCCN1C(=O)/C(=C/c2ccco2)SC1=S)Nc1ccccc1` was tested, and the B-score was -0.39 (inactive).
`NC(=O)c1ccsc1NC(=O)COC(=O)Cc1n[nH]c(=O)c2ccccc12` was tested, and the B-score was -1.74 (inactive).
For `Cc1cc(OCCCCOc2ccc(C#N)cc2)ccc1[N+](=O)[O-]`, the B-score was -6.09 (active).
With `CN1CCN(C2Cc3ccc(Cl)cc3Sc3ccc(F)cc32)CC1` (centres undefined) the B-score was -4.84 (inactive).
In the case of `CC1(c2ccccc2)CC(C)(C)N(C(=O)c2cc([N+](=O)[O-])cc([N+](=O)[O-])c2)c2ccccc21` (centres undefined), the B-score is reported as -1.63 (inactive).
For `C=CCn1c(SCc2c(C)noc2C)nc2sc3c(c2c1=O)CCC(C)C3` (centres undefined), the B-score was -3.13 (inactive).
For `COc1ccc(NC(=O)c2cc(-c3cc(OC)c(OC)c(OC)c3)nc3ccccc23)c(OC)c1`, the B-score was -5.97 (active).
`CC(Oc1ccc(F)cc1)C(=O)N1CCN(c2ncccn2)CC1` (centres undefined) was tested, and the B-score was “inactive”.
In the case of `CC(C)N(Cc1nnc(-c2ccc(Cl)cc2)o1)C(=O)C1=COCCO1`, the B-score is reported as -1.82 (inactive).
`CCc1noc(C)c1C(=O)Oc1ccc(N(C)S(=O)(=O)c2ccc(C)c(C)c2)cc1` was tested, and the B-score was -6.86 (active).
In the case of `O=C(NCCCN1CCCC1=O)c1cccc(S(=O)(=O)NCc2ccccc2)c1`, the B-score is reported as -0.85 (inactive).
`CC(C)NC(=O)c1ccc(Cl)cc1Cl` was tested, and the B-score was “inactive”.
In the case of `COc1cccc(-c2cnc(OC(C)(C)C)nc2OC(C)(C)C)c1`, the B-score is reported as -7.02 (active).
For `CC(Cc1ccccc1)C(=O)N(C)Cc1ccccc1` (centres undefined), the B-score was -0.83 (inactive).
In the case of `Nc1cccnc1Sc1ccccc1`, the B-score is reported as “inactive”.
With `CCOc1ccc(S(=O)(=O)Nc2ccc(C(=O)NCCCN3CCCC3=O)cc2)cc1` the B-score was “inactive”.
For `CCN(CC)S(=O)(=O)c1ccc(N2CCOCC2)c(NC(=O)C2CSC3(C)CCC(=O)N23)c1` (centres undefined), the B-score was “inactive”.
With `COc1ccc(S(=O)(=O)N2CCCCC2)cc1NC(=O)C1CC(=O)N(c2ccc3c(c2)OCCO3)C1` (centres undefined) the B-score was -0.27 (inactive).
For `Cc1ccc(C2=Nc3c(ccc4ccccc34)C(c3ccncc3)=NN2)cc1`, the B-score was -7.02 (active).
With `COc1ccc(CNS(=O)(=O)c2cc3c4c(c2)CCN4C(=O)CC3)cc1` the B-score was -1.56 (inactive).
For `COc1ccc(CCN(C(=O)COc2ccccc2)c2nc(-c3ccccc3)cs2)cc1OC`, the B-score was -7.67 (active).
For `COC(=O)CNC(=O)c1cc(-c2ccncc2)nc2ccccc12`, the B-score was -0.09 (inactive).
In the case of `COc1ccc(/C(C)=N/NC(=O)CCC(=O)Nc2ccc(Cl)cc2Cl)c(OC)c1`, the B-score is reported as -2.5 (inactive).
For `CCOc1ccc(C(CC(=O)O)NC(=O)COc2ccccc2)cc1` (centres undefined), the B-score was -5.97 (active).
For `Nc1ccccc1SCc1cc([N+](=O)[O-])cc2c1OCOC2`, the B-score was -0.29 (inactive).
